# Test results taken from the supplement of paper PMC4188521.
# Compound: CCc1cnn2c(NCc3ccc[n+]([O-])c3)cc(N3CCCC[C@H]3CCO)nc12 [dinaciclib]
# Test: cell viability remaining relative to DMSO control; higher = less cytotoxic (more viable cells)
# Details: 100 nM; 24 h
# Experimental: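 Solid tumor cell lines were treated with dinaciclib (100 nM) for 24 hr. Viability was measured by CellTiter-Glo ATP luminescence and expressed as % of DMSO-treated control wells (mean of 2-6 plates, triplicate wells per plate).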
row,Target,cell viability remaining [%]
1,H69,87.1
2,SKNAS,35
3,A375,62
4,OVCAR8,104
5,T98G,53.4
6,COV434,7.7
7,CHAGOK1,52.5
8,HCC1500,46.2
9,H1975,69.4
10,EN,51.9
11,SJRH30,12
12,MDAMB231,57.6
13,SKLMS1,82.9
14,DU4475,72.3
15,T84,76.2
16,COV644,23.3
17,HS895T,92.4
18,HOS,36.2
19,A101D,33.9
20,RPMI7951,45.3

row,Target,cell viability remaining [%]
1,VCAP,37.8
2,786O,44.3
3,SW48,55.8
4,SW403,74.9
5,OVSAHO,61.8
6,SW900,74.3
7,HS940T,78.6
8,MEWO,52.8
9,SU8686,48.9
10,OVTOKO,95.4
11,OVMANA,87.9
12,CHP212,19.7
13,SNU423,36.7
14,AN3CA,13.9
15,TYKNU,83.8
16,MSTO211H,68.4
17,COLO792,8.9
18,KLE,91.8
19,TOV21G,66.7
20,H526,16.7
